Measurements taken from PubChem BioAssay AID2018 (Sanford-Burnham Center for Chemical Genomics, 2009).
The whole screen tested about 1,200 compounds, of which about 600 (50%) were called active. Cut-off read from the data, not from the text of the source: active = inhibition above about 42%; inactive = the rest. The set was probably picked from earlier hits. Some of the results follow. Entries with a potency or affinity are not part of this list.

Target: SUMO-conjugating enzyme UBC9 (Homo sapiens) (UniProt P63279)
Sequence (P63279 whole entry, looked up): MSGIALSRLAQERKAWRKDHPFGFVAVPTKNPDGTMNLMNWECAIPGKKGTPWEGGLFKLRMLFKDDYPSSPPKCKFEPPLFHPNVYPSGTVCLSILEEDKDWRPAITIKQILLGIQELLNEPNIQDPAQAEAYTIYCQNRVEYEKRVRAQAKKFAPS
Assay: SUMOylation inhibitor hit validation, confirmation, SUMOylation inhibitor project, biochemical, AlphaScreen (AID 2018)
Settings: AlphaScreen in vitro SUMOylation assay; at 35 µM; hits give high values

`COc1ccccc1Oc1c(C)oc2cc(OC(=O)c3ccco3)ccc2c1=O` was tested. Which inhibition did it give?
The inhibition was 18.7% (inactive).

For `Fc1ccc(-c2ccnc3nc(N4CCOCC4)nn23)cc1`, which inhibition is on record?
Its inhibition is -6.1% (inactive).

How did the inhibition turn out when `CN(C)/C=N/c1nc2nccc(-c3cccnc3)n2n1` was run?
The inhibition was -4% (inactive).

With `Nc1c(N2CCOCC2)cc(Cl)c2nonc12` as the compound, how does the inhibition read?
The inhibition was -2.8% (inactive).

How did the inhibition turn out when `O=[N+]([O-])c1c(NCCCO)cc(Sc2nc3ccccc3s2)c2nonc12` was run?
The inhibition was 37.6% (inactive).

With `COc1ccc(C(=O)CSc2nnc(-c3ccco3)c(-c3ccco3)n2)cc1` as the compound, how does the inhibition read?
Its inhibition is 43% (active).

`CCC(C(=O)O)n1nnc(-c2ccc(OCc3ccccc3)c(OC)c2)n1` (configuration not stated) was tested. Which inhibition did it give?
Its inhibition is 2% (inactive).

For `CCc1ccc(OCC(=O)N/N=C2\CC(=O)c3ccccc32)cc1`, which inhibition is on record?
The inhibition was 100% (active).

With `N#Cc1c(N(CCO)CCO)nc(N)c2c(N)nc3c(c12)CC(=O)N3CC1CCCO1` (configuration not stated) as the compound, how does the inhibition read?
The inhibition was 26% (inactive).

`O=c1c2ccccc2nc(/C=C/c2cccnc2)n1Cc1ccccc1` was tested. Which inhibition did it give?
The inhibition was 98.2% (active).

Which inhibition does the source give for `O=C(Nc1ccccc1)Nc1ccno1` here?
Its inhibition is -7.1% (inactive).

For `O=c1nc2s/c(=C\c3ccco3)c(=O)n2nc1Cc1ccccc1`, which inhibition is on record?
Its inhibition is 26.6% (inactive).

Which inhibition does the source give for `Cc1cccc(C(=O)O)c1NC(=O)c1ccc(F)cc1` here?
The inhibition was 2.9% (inactive).

For `Cc1ccc(NC2=CC(=O)C(=O)c3ccccc32)cc1`, which inhibition is on record?
Its inhibition is 100% (active).

How did the inhibition turn out when `O=C(CSc1ncccn1)NCc1ccc2c(c1)OCO2` was run?
The inhibition was -9.4% (inactive).

For `Oc1cccc(C=Nc2cccc3ccccc23)c1O`, which inhibition is on record?
Its inhibition is 59% (active).

For `Cc1c(Br)c(O)c(Br)c2sc(=O)oc12`, which inhibition is on record?
Its inhibition is 49.6% (active).

`O=C(Nc1ccc2nc(-c3ccco3)c(-c3ccco3)nc2c1)N1CCN(c2ccccn2)CC1` was tested. Which inhibition did it give?
Its inhibition is 76.6% (active).

How did the inhibition turn out when `O=C(NC(=S)Nc1cccc2c(O)cccc12)c1cccc(Br)c1` was run?
Its inhibition is 52.7% (active).

`NC(N)=NS(=O)(=O)c1ccc(NC(=S)NC(=O)/C=C/c2ccco2)cc1` was tested. Which inhibition did it give?
Its inhibition is 34.2% (inactive).

How did the inhibition turn out when `N#CC1=C(N)Oc2n[nH]c(-c3cccs3)c2C1c1ccoc1` (configuration not stated) was run?
Its inhibition is 24.4% (inactive).

`Cc1ccc(F)c(NC(=S)Nc2cccc3ccccc23)c1` was tested. Which inhibition did it give?
The inhibition was 10.1% (inactive).

`C[n+]1cccc2cccc([O-])c21` was tested. Which inhibition did it give?
The inhibition was 101% (active).

How did the inhibition turn out when `Cc1[nH][nH]c(=O)c1C(c1ccc(-c2ccccc2C(=O)O)o1)c1c(C)[nH][nH]c1=O` was run?
The inhibition was 66.6% (active).

For `O=C1C=C(N2CCOCC2)c2ccccc2C1=O`, which inhibition is on record?
The inhibition was 102% (active).

Which inhibition does the source give for `CC(C)=CCC1=C(OCC(=O)O)C(=O)c2ccccc2C1=O` here?
Its inhibition is 99.7% (active).

Which inhibition does the source give for `CN(C)c1ccc(C(=O)/C=C/c2ccco2)cc1` here?
Its inhibition is 10.9% (inactive).
